FMDV inh = High Throughput Screening for Foot and Mouth Disease Virus Antivirals | FMDV antiviral cell-based qHTS | Potency, µM (titrated, usually from 57.9 µM), hits mostly inhibitors | 410,000 compounds, 1.2% hits; calls by dose curve; tested in HEK293T cells; further: read-out not given here; nearly all actives have a fitted effect of over 45% in size
Lassa entry inh = qHTS for Inhibitors of binding or entry into cells for Lassa Virus; Lassa virus pseudotype entry inhibition, cell reporter; Potency, µM (highest dose often 37.9 µM), usual class: inhibitors; 300,000 compounds, 1.2% hits; AID 540256, 2011; calls by dose curve; tested in HEK293 cells; further: nearly all actives have a fitted effect of over 50% in size
VACV mCherry inh = qHTS for Stage-Specific Inhibitors of Vaccinia Orthopoxvirus: mCherry Reporter Primary qHTS | Vaccinia virus mCherry reporter infection, fluorescence | Potency, µM (series often up to 36.5 µM), hits mostly inhibitors | 310,000 compounds, 0.63% hits | AID 720579, 2013; calls by dose curve; tested in A549 cells; further: nearly all actives have a fitted effect of over 35% in size
Vaccinia Venus = qHTS for Stage-Specific Inhibitors of Vaccinia Orthopoxvirus: Venus Reporter Primary qHTS; 330,000 compounds, 0.46% hits; Potency, µM (highest dose often 36.5 µM), hits mostly inhibitors; Vaccinia virus Venus reporter expression, fluorescence; calls by dose curve; tested in A549 cells; further: nearly all actives have a fitted effect of over 30% in size
Marburg entry inh = qHTS for inhibitors of binding or entry into cells for Marburg Virus; Marburg virus pseudotyped entry inhibition, cell reporter; Potency, µM (top dose mostly 37.8 µM), usual class: inhibitors; 300,000 compounds, 1.8% hits; calls by dose curve; tested in HEK293 cells
Sm TGR block = qHTS Assay for the Inhibitors of Schistosoma Mansoni Peroxiredoxins; Schistosoma mansoni thioredoxin glutathione reductase (TGR), Q962Y6; purified TGR, DTNB reduction, TNB absorbance 405 nm; Potency, µM (doses to about 114 µM), actives largely listed as inhibitors; 360,000 compounds, 3% hits; AID 485364, 2010; active means well fitted inhibition curve with a large enough effect; inconclusive means small, poorly fitted or top-dose-only effect; inactive means no such curve, though single readings can be large or run the other way; further: nearly all actives have a fitted effect of over 60% in size
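Kinetic colorimetric format: TGR-catalysed, NADPH-driven DTNB reduction monitored via TNB absorbance. Enzyme dispensed at 20 nM; compound exposure 15 min at room temperature before reaction start.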
Numbers stand for hits; - = inactive; ? = inconclusive; . = no result shown; ! = not confirmed by another sample. Shown are actives, neighbours in structure and some others; about 5.4% of the full set was active somewhere.

SMILES | FMDV inh | Lassa entry inh | VACV mCherry inh | Vaccinia Venus | Marburg entry inh | Sm TGR block
O=[N+]([O-])c1cc(NS(=O)(=O)c2ccc(Cl)nc2)ccc1Cl | - | - | ? | - | - | -
O=C(c1ccc(S(=O)(=O)NCc2ccco2)cc1)N1CCN(Cc2ccccc2)CC1 | - | ? | - | - | - | -
O=C1Nc2ccc(Br)cc2/C1=C/C(=O)c1ccc2c(c1)OCO2 | 28.2µM | . | . | . | . | -
O=C(COc1ccccc1-c1ccccc1)NCCN1C(=O)S/C(=C\c2cccnc2)C1=O | 32µM | - | - | - | - | -
CCC[C@H]1CN(Cc2ccccc2)C(=O)[C@H]1CC(=O)NC | . | - | . | . | . | .
COc1ccccc1CNC(=O)COC(=O)c1cc(C)nc2ccccc12 | ? | - | - | - | - | .
CN1c2ccccc2[C@@]2(O)C(=O)[C@@]1(C)[C@@H]1CCC=C[C@H]12 | . | ? | . | . | - | .
O=C(CCl)N1c2ccccc2CCc2ccccc21 | . | . | . | . | . | 11µM
Cc1ccc(C)c(NC(=O)N2CCC(CN3CCOCC3)CC2)c1 | - | - | - | - | . | -
O=C(COC(=O)c1ccc(S(=O)(=O)N2CCCC2)cc1)NCc1ccco1 | - | - | - | - | - | 39.8µM
O=C(NC1(Cc2ccccc2)CCN(Cc2ccc(-c3ccccc3)cc2)C1=O)c1ccccc1 (configuration not stated) | - | . | 11µM | ? | - | -
O=C(COc1ccccc1)Nc1nc2c(s1)CCCC2 | - | ? | - | - | 6.3µM | -
CCCS(=O)(=O)Nc1ccc(Nc2c3ccccc3nc3ccccc23)c(OC)c1 | - | 0.708µM | ? | ? | ? | .
O=c1sc(/C=N/Nc2ccccc2)c(Cl)n1Cc1ccccc1 | - | - | - | - | ? | 7.9µM
COc1ccc(NC(=O)N2CCC3(CC2)CCN(C(=O)c2cccn2C)CC3)cc1 | - | . | . | . | . | .
COc1cc2c(NC3CCN(C)CC3)nc(N3CCCN(C)CC3)nc2cc1OCCCN1CCOCC1 | . | . | ? | 8.91µM | . | .
COc1ccc([C@H]2C(C#N)=C(SC)NC3=C2C(=O)CC(C)(C)C3)cc1 | . | . | . | . | - | .
O=C(Nc1ccc(S(=O)(=O)N2CCc3ccccc32)cc1)c1ccco1 | ? | 7.3µM | ? | - | - | -
CCc1cc2ccccc2nc1Cl | - | - | - | - | - | .
CC1CCN(c2nn3c(=O)c(C(=O)NCCc4ccccc4)cnc3s2)CC1 | - | ? | - | - | . | -
Cc1ccc(Cc2nc3ccccc3nc2SCC(=O)Nc2ccc3c(c2)OCO3)cc1 | - | - | - | - | . | -
CN(C)CC(C)(O)c1ccc2c(c1)CN(Cc1cccn1-c1cccnc1)CCO2 (configuration not stated) | - | . | - | - | . | .
CCc1cc2c(=O)n(Cc3ccccc3)c(SC3CCOC3=O)nc2s1 (configuration not stated) | - | - | - | - | - | -
Cc1cc(=O)[nH]c(N/N=C/C2=C(N3CCOCC3)C(=C\c3ccc(Cl)cc3)/CC2)n1 | ? | - | - | - | ? | 25µM
O=C(c1ccco1)N(CCC(c1ccccc1)c1ccco1)Cc1ccco1 (configuration not stated) | ? | - | - | - | ? | 10µM
SMILES | FMDV inh | Lassa entry inh | VACV mCherry inh | Vaccinia Venus | Marburg entry inh | Sm TGR block
O=C1CN(C(=O)Cn2ncc(Cl)c(Cl)c2=O)c2ccccc2N1 | ? | ? | ? | ? | ? | 25µM
CCCc1nn(C)c2c1[C@@H](c1cccnc1)C(C#N)=C(N)O2 | . | . | . | . | - | .
Cc1ccc(S(=O)(=O)/N=C2/NC(=O)/C(=C\c3cc(Br)cc(Br)c3O)S2)cc1 | - | . | . | . | . | 28µM
O=C(CSc1nc2ccc(Cl)cc2[nH]1)N1CCN(C(=O)c2ccco2)CC1 | - | - | - | - | - | 50µM
NC1(N)OC(CN2C(=O)C3=C(CCCC3)C2=O)CS1 (configuration not stated) | . | . | . | . | - | .
CC(C)N(C(=O)[C@H]1C[C@H](CC(=O)NCCC2=CCCCC2)C(=O)N2CCc3c([nH]c4cc(-c5ccco5)ccc34)[C@]12C)C(C)C | - | . | 10µM | 11.2µM | . | .
CCC1CN(CCNC(=O)c2ccc3c(c2)OCCO3)Cc2cc(OC)ccc2O1 (configuration not stated) | - | . | - | - | . | .
O=C(OC1CNC(C#Cc2cc3ncnc(Nc4ccc5c(cnn5Cc5ccccc5)c4)c3s2)C1)N1CCOCC1 (configuration not stated) | . | 1.25µM | . | . | . | .
COc1ccc(CN(C(=O)c2nsc(Cl)c2Cl)C(C(=O)NC2CCCC2)c2ccc(OC)cc2)cc1 (configuration not stated) | - | 21µM | . | . | ? | -
CCN(c1ccccc1)c1ncnc2c1cnn2-c1ccc(OC)cc1 | - | ? | - | - | . | -
CC1CCCN(CC(O)COC(c2ccccc2)c2ccccc2)C1 (configuration not stated) | - | ? | - | - | 4µM | -
CCOC(=O)C1CCCN(C2CC(=O)N(c3ccc(C)cc3)C2=O)C1 (configuration not stated) | . | - | - | - | - | ?
COc1ccc(NC(=O)Cn2ccn(Cc3ccccc3)c(=O)c2=O)cc1Cl | - | - | - | - | . | -
O=C(NCc1ccccc1Cl)C(=O)NCC(c1ccc2c(c1)OCO2)N1CCOCC1 (configuration not stated) | - | - | - | - | . | -
CCOc1cccc2cc(-c3nc4ccc(C(=O)O)cc4[nH]3)c(=O)oc12 | 11µM | - | - | - | . | -
COc1ccccc1CNc1nc(NCC2CC2)nc2ccsc12 | 25.1µM | . | - | - | . | .
O=[N+]([O-])c1cc(-c2nnc(Nc3ccccc3)c3ccccc23)ccc1N1CCOCC1 | - | . | ? | ? | - | -
O=c1[nH]c2ccccc2n1CCCSCCCn1c(=O)[nH]c2ccccc21 | 20µM | ? | . | . | ? | -
CCC1CN(C(=O)Nc2ccc(C)cc2)c2cc(C)ccc2O1 (configuration not stated) | - | ? | - | - | 11µM | -
CCOC(=O)C1CCN(C(=O)CCS(=O)(=O)Cc2ccccc2)CC1 | - | . | - | - | - | 44.7µM
Cc1ccc2c(c1)/C(=C/c1ccccc1C)C(=O)N2 | - | ? | - | ? | 11.2µM | -
COc1ccc(C2CC(c3cccs3)=NN2C(=O)c2ccccc2)cc1OC (configuration not stated) | - | - | - | - | - | -
Cc1ccc(C(=O)CCS(=O)(=O)c2ccc(F)cc2)cc1 | - | . | . | . | . | 0.316µM
Cc1noc(C)c1COc1ccccc1C(=O)Nc1cccc(S(=O)(=O)N(C)C)c1 | - | - | - | - | - | -
COCC(=O)Nc1cc(C(=O)N2CCN(c3ccccc3)C(=O)C2)cc2nc(-c3ccccc3)n(C)c12 | - | . | - | - | . | .
Cc1oc(C(=O)O)cc1CSCc1ccoc1C(=O)O | - | - | . | - | - | -
